From PubChem BioAssay (NCATS)
Results filed as inconclusive are left out. Unmarked numbers belong to inactive results. Calls of active or inactive are those of the source. Calls come from the whole dose curve; as a rule, active = well fitted curve in the direction sought with a large enough effect; inconclusive = small, poorly fitted or top-dose-only effect, or another doubt; inactive = no such curve, though single readings can be large; an effect the other way counts as inactive or inconclusive.

target: Glutaminase kidney isoform, mitochondrial (Homo sapiens) (UniProt O94925); test: qHTS for Inhibitors of Glutaminase (GLS): LOPAC Validation (AID 624146); conditions: glutaminase enzyme activity inhibition; series mostly up to 46.1 µM; activity change, negative = inhibition: at the top concentration; note: nearly all actives have a fitted effect of over 60% in size; note: potency is the fitted concentration of half-maximal effect;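 for activity change, negative = inhibition: glutamate product detected by oxidase and peroxidase coupled Amplex red fluorescence gain; % is set by controls: 0 for no effect and ±100 for the full control effect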
Sequence (O94925 whole entry, looked up, canonical isoform): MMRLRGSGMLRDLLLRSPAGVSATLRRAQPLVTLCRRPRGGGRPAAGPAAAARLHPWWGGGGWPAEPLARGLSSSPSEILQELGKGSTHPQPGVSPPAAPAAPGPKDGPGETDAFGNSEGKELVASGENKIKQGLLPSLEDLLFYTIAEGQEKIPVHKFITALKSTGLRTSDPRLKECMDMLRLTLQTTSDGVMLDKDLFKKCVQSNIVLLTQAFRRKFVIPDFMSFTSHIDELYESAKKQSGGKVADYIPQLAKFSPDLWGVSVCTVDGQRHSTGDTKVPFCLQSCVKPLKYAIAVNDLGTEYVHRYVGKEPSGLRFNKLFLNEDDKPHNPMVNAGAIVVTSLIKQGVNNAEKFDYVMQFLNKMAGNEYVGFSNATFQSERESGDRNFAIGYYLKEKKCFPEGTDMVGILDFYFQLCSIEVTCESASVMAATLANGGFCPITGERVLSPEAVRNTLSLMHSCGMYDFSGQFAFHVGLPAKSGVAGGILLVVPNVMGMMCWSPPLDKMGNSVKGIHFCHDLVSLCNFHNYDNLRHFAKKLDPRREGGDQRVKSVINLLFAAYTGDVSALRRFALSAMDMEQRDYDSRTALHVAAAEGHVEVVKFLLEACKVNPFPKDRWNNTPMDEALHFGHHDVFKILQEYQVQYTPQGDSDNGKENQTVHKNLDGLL
Outline: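 Enzyme dispensed in phosphate buffer (45 mM, pH 8.2, 0.02% Tween-20), compounds pinned in, then 1 mM L-glutamine solution and the glutamate oxidase–HRP–Amplex Red mix added; fluorescence read immediately and again after 30 min at room temperature.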

| Structure (SMILES) | activity change, negative = inhibition [%] | Potency |
| --- | --- | --- |
| CCCN(CCC)CCc1cccc2c1CC(=O)N2 | -18.7 |  |
| COCC(=O)O[C@]1(CCN(C)CCCc2nc3ccccc3[nH]2)CCc2cc(F)ccc2[C@@H]1C(C)C | -4.91 |  |
| c1ccc2c(c1)CCCC2C1=NCCN1 (stereo not given) | 42.9 |  |
| c1cc(CN2CCCCC2)cc(OCCCNc2nc3ccccc3s2)c1 | -22 |  |
| OCCN1CCN(CCCN2c3ccccc3C=Cc3ccccc32)CC1 | -9.19 |  |
| CC(C)NCC(O)c1cc(O)cc(O)c1 (stereo not given) |  | 7.08 µM (active) |
| CC(C)(C)c1ccc(C(=O)CCCN2CCC(OC(c3ccccc3)c3ccccc3)CC2)cc1 | 70.4 |  |
| CCN(CC)CCNC(=O)c1ccc(NC(C)=O)cc1 | -14.3 |  |
| CC(=O)OCC1=C(C(=O)O)N2C(=O)[C@@H](NC(=O)Cc3cccs3)[C@H]2SC1 | -29.9 |  |
| NC(N)=N/N=C/c1c(Cl)cccc1Cl | 1.53 |  |
| CCN(CC)CC(=O)Nc1c(C)cccc1C | 9.79 |  |
| O=C(CCNNC(=O)c1ccncc1)NCc1ccccc1 | 461 |  |
| CCCN(CCC)C(=O)C(CCC(=O)O)NC(=O)c1ccccc1 (stereo not given) | -9.24 |  |
| COc1ccc([C@@H]2Sc3ccccc3N(CCN(C)C)C(=O)[C@@H]2OC(C)=O)cc1 | -21.3 |  |
| CNCCC(Oc1ccccc1OC)c1ccccc1 (stereo not given) | -0.148 |  |
| COc1cc2c(cc1OC)-c1cc(=Nc3c(C)cc(C)cc3C)n(C)c(=O)n1CC2 | -28.1 |  |
| CN1CCN(CC(=O)N2c3ccccc3C(=O)Nc3cccnc32)CC1 | -3.51 |  |
| OC(CCN1CCCCC1)(c1ccccc1)C1CCCCC1 (stereo not given) | -19 |  |
| CCCN1C[C@H](CSC)C[C@@H]2c3cccc4[nH]cc(c34)C[C@H]21 | -7.23 |  |

tested on: not listed separately; test: qHTS of Trypanosoma Brucei Inhibitors: LOPAC Validation (AID 624147); conditions: purified enzyme assay, luminescence, 45 min; series mostly up to 57.5 µM; activity change, negative = inhibition: at the top concentration; note: 0% is about no effect
Outline: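 T. brucei PYK with substrate was exposed to pin-transferred compounds across a concentration series, then started with 130 uM ADP (final). After 45 min at room temperature, Kinase-Glo Plus luminescence was read, normalized and curve-fitted.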

| Structure (SMILES) | activity change, negative = inhibition [%] |
| --- | --- |
| NC(=O)c1cn(Cc2c(F)cccc2F)nn1 | -12.3 |
| CCCN(CCC)CCc1cccc2c1CC(=O)N2 | -17.2 |
| COCC(=O)O[C@]1(CCN(C)CCCc2nc3ccccc3[nH]2)CCc2cc(F)ccc2[C@@H]1C(C)C | -7.01 |
| c1ccc2c(c1)CCCC2C1=NCCN1 (stereo not given) | -7.37 |
| c1cc(CN2CCCCC2)cc(OCCCNc2nc3ccccc3s2)c1 | -12.1 |
| CC(C)(C)NCC(O)c1cc(O)cc(O)c1 (stereo not given) | -5.36 |
| CN(C)CCOC(=O)COc1ccc(Cl)cc1 | -5.91 |
| Cc1cccc(C)c1NC(=O)C(C)N (stereo not given) | -9.34 |
| C[N+](C)(C)CCOC(=O)CCC(=O)OCC[N+](C)(C)C | -5.3 |
| OCCN1CCN(CCCN2c3ccccc3C=Cc3ccccc32)CC1 | -5.7 |
| CC(C)NCC(O)c1cc(O)cc(O)c1 (stereo not given) | -11.4 |
| Cc1nc2ccccn2c(=O)c1CCN1CCC(C(=O)c2ccc(F)cc2)CC1 | -7.99 |
| CC(C)(C)c1ccc(C(=O)CCCN2CCC(OC(c3ccccc3)c3ccccc3)CC2)cc1 | -5.91 |
| N[C@@H](COP(=O)(O)O)C(=O)O | -11.1 |
| O=C(O)CN(CCOCCOCCN(CC(=O)O)CC(=O)O)CC(=O)O | 8.36 |
| C[C@]12CC[C@@H]3c4ccc(O)cc4C[C@@H](CCCCCCCCCS(=O)CCCC(F)(F)C(F)(F)F)[C@H]3[C@@H]1CC[C@@H]2O (stereo not given in full) | -6.26 |
| CCN(CC)CCNC(=O)c1ccc(NC(C)=O)cc1 | -5.04 |
| CCCCCCCC/C=C\CCCCCCCC(=O)NCc1ccc(O)c(OC)c1 | -11.1 |

| Structure (SMILES) | activity change, negative = inhibition [%] |
| --- | --- |
| COCCOC(=O)C1=C(C)NC(C)=C(C(=O)OC(C)C)C1c1cccc([N+](=O)[O-])c1 (stereo not given) | 4.85 |
| CC(=O)OCC1=C(C(=O)O)N2C(=O)[C@@H](NC(=O)Cc3cccs3)[C@H]2SC1 | -10.5 |
| NC(N)=N/N=C/c1c(Cl)cccc1Cl | -8.76 |
| Cc1ccc(=O)n(-c2ccccc2)c1 | -8.62 |
| CCN(CC)CC(=O)Nc1c(C)cccc1C | -9.45 |
| CCc1c(C)[nH]c2c1C(=O)C(CN1CCOCC1)CC2 (stereo not given) | -10.3 |
| CN(C)[C@@H]1C(=O)C(C(N)=O)=C(O)[C@@]2(O)C(=O)C3=C(O)c4c(O)ccc(Cl)c4[C@@H](O)[C@H]3C[C@@H]12 | -14 |
| NC1=NCC2c3ccccc3Cc3ccccc3N12 (stereo not given) | -10.7 |
| O=C(CCNNC(=O)c1ccncc1)NCc1ccccc1 | -11.8 |
| CO[C@@]1(NC(=O)CSCC#N)C(=O)N2C(C(=O)O)=C(CSc3nnnn3C)CS[C@@H]21 | -6.33 |
| CCCN(CCC)C(=O)C(CCC(=O)O)NC(=O)c1ccccc1 (stereo not given) | -1.56 |
| COc1ccc([C@@H]2Sc3ccccc3N(CCN(C)C)C(=O)[C@@H]2OC(C)=O)cc1 | -1.15 |
| CNCCC(Oc1ccccc1OC)c1ccccc1 (stereo not given) | -11.3 |
| COc1cc2c(cc1OC)-c1cc(=Nc3c(C)cc(C)cc3C)n(C)c(=O)n1CC2 | -8.75 |
| CN1CCN(CC(=O)N2c3ccccc3C(=O)Nc3cccnc32)CC1 | -6.19 |
| OC(CCN1CCCCC1)(c1ccccc1)C1CCCCC1 (stereo not given) | -7.13 |
| CCCN1C[C@H](CSC)C[C@@H]2c3cccc4[nH]cc(c34)C[C@H]21 | 0.818 |
| CN(C)C(=O)Oc1cccc([N+](C)(C)C)c1 | -7.77 |
